Data: PubChem BioAssay (NCATS)
Values joined by “and” are separate entries in the source; they are usually repeats but may differ in a detail not shown here. Equal values may be shown once. Results filed as inconclusive are left out. A call without a number means that no potency is given here. Values without a mark were called inactive. Active and inactive are the calls of the source. Calls come from the whole dose curve; as a rule, active = well fitted curve in the direction sought with a large enough effect; inconclusive = small, poorly fitted or top-dose-only effect, or another doubt; inactive = no such curve, though single readings can be large; an effect the other way counts as inactive or inconclusive.

Columns and labels:
[1] = system: Zika virus NS2B-NS3 protease (unlinked); experiment: Optimization of GU AMC qHTS for Zika virus inhibitors: Unlinked NS2B-NS3 protease assay (AID 1347151); note: series mostly up to about 52 µM; nearly all actives have a fitted effect of over 80% in size
Outline: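 Fluorescence read-out (340 nm ex / 450 nm em) of AMC peptide cleavage, taken immediately and after 15 min at room temperature (~20% conversion). Enzyme was the unlinked NS2B–NS3 complex at 25 nM in Tris pH 8.0 buffer.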

[2] = system: Zika virus NS2B-NS3 protease; experiment: Primary screen GU AMC qHTS for Zika virus inhibitors (AID 1347154); note: nearly all actives have a fitted effect of over 70% in size; note: potency is the fitted concentration of half-maximal effect
Outline: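 Unlinked Zika NS2B hydrophilic domain/NS3 protease domain noncovalent complex (25 nM final) in 10 mM Tris-HCl pH 8.0, 0.01% Tween 20, with AMC peptide substrate. Fluorescence (ex 340, em 450 nm) change over 15 min, room temperature; percent inhibition fitted to 4-parameter Hill equation.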

Furin (Homo sapiens) = Furin (Homo sapiens) (UniProt P09958); experiment: Furin counterscreen qHTS for Zika virus inhibitors (AID 1347149);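 note: purified recombinant full-length human furin enzyme at 5 nM; fluorescence gain from furin cutting a BOC-RVRR-AMC peptide substrate over 15 min; top concentration of the series differs between compounds; nearly all actives have a fitted effect of over 70% in size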
Sequence of Furin (Homo sapiens) (P09958 whole entry, looked up): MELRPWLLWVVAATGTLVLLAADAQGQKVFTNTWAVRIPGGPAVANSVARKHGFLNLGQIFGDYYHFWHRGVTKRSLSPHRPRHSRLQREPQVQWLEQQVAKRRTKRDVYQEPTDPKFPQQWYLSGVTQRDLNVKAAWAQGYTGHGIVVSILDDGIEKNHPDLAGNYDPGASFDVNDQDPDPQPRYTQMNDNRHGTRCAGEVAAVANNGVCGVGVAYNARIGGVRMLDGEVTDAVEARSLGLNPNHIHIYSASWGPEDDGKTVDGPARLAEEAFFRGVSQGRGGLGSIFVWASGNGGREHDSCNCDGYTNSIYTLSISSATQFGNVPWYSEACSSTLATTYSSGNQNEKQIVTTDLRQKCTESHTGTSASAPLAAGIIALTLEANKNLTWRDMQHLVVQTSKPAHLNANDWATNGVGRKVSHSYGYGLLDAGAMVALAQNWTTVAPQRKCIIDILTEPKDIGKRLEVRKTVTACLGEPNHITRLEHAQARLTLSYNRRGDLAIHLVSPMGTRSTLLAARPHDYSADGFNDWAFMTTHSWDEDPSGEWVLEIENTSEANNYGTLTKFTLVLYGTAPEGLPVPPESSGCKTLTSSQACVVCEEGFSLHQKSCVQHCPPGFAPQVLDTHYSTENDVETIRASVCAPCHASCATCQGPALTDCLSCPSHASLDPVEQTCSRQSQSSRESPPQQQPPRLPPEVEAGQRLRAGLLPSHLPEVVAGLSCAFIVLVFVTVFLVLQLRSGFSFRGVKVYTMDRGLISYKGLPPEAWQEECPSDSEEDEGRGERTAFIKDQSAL
Outline: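 Fluorogenic cleavage of BOC-RVRR-AMC (2 microM final, Km ~15 µM) was monitored (ex 340, em 450 nm) at 37C after 15 min RT preincubation of 5 nM furin with compounds in HEPES pH 7.0 buffer with CaCl2 and Triton X-100. Percent inhibition was fitted to a 4-parameter Hill curve.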

[3] = system: Zika virus NS2B-NS3 protease (unlinked complex); experiment: Primary screen GU Rhodamine qHTS for Zika virus inhibitors: Unlinked NS2B-NS3 protease assay (AID 1347159); note: nearly all actives have a fitted effect of over 60% in size; note: potency is the fitted concentration of half-maximal effect
From the text: Avindra Nath, Ph.D., National Institute of Neurological Disorders and Stroke (NINDS), Bethesda, MD
Radhakrishnan Padmanabhan, Ph.D., Georgetown University (GU), Washington D.C.
Zika Virus causes congenital defects, including microcephaly and is associated with Guillain-Barre syndrome, eningoencephalitis and myelitis in infected adult. […] Using a target-based approach, we hope to establish a screening paradigm to uncover novel, cell-active NS2B-NS3 protease (Zika Virus) specific inhibitors from NCATS' collection of small molecules using qHTS.
Four assay panel was created to identify potential Zika Virus inhibitors. Namely, (1) GU unlinked NS2B-NS3 AMC tagged protease qHTS, (2) GU unlinked NS2B-NS3 Rhodamine tagged protease qHTS, (3) NINDS linked NS2B-NS3 AMC tagged protease qHTS, (4) NINDS linked NS2B-NS3 Rhodamine tagged protease qHTS. Active compounds were re-acquired and re-screened to confirm inhibition. Inhibitors were further screened against various confirmatory and counterscreens in dose response format.
Early Translation Branch (ETB)
National Center for Advancing Translational Sciences (NCATS), Rockville, MD
National Institute of Health (NIH), Bethesda, Maryland
Padmanabhan lab provided the NS2B hydrophilic domain and NS3 protease domain in a noncovalent complex used for the unlinked assay. Control compound aprotinin is obtained from Thermo Scientific (#78432; Waltham, Massachusetts). Rhodamine110 substrate ([N-Cbz]-Nle-Lys-Arg-Arg-Rhod110-Arg-Arg-Lys-Nle-[N-Cbz]) was purchased from either Genscript or Bachem.
1536-well Protease (Rhodamine110 Substrate) Assay:
Briefly, 3 microL of enzyme (25 nM final concentration), in assay buffer (10 mM Tris-HCl pH 8.0 with 0.01% Tween 20) were dispensed into a 1,536-well solid-bottom black plate (Greiner Bio One, Monroe, NC). Twenty-three nL of compounds (final concentration range 7.28 nM to 114 microM) or control Aprotinin (final concentration range 3.47 nM to 114 microM) were transferred via Wako Pin-tool (Wako Automation, Richmond, VA). Samples were incubated (room temperature, protected from light) for 15 minutes followed by a 1 microL Rhodamine110 substrate addition (1.5 microM final concentration). Plates were then immediately read on a ViewLux High-throughput CCD imager (PerkinElmer, Waltham, MA) equipped with FITC fluorescence optics (480(20) nm excitation, 540(25) nm emission), then incubated (room temperature, protected from light) for 15 minutes (~15% conversion). The change in fluorescence intensity over the 15-minute reaction period was normalized against no-inhibitor and no-enzyme controls and the resulting percent inhibition data were fitted to a 4-parameter Hill equation. Aprotinin was used as intraplate control.

[4] = system: Zika virus NS2B-NS3 protease (linked construct); experiment: Primary screen NINDS Rhodamine qHTS for Zika virus inhibitors (AID 1347160); note: nearly all actives have a fitted effect of over 55% in size; note: potency is the fitted concentration of half-maximal effect
Outline: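 Purified NS2B-NS3 protease with the NS2B hydrophilic domain joined by a flexible linker (25 nM) in 10 mM Tris-HCl pH 8.0, 0.01% Tween 20, preincubated 15 min at RT with compound; Rhodamine110 peptide substrate 1.5 µM; fluorescence change over 15 min; 4-parameter Hill fit.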

[5] = system: Zika virus NS2B-NS3 protease (linked construct); experiment: Confirmatory screen NINDS AMC qHTS for Zika virus inhibitors (AID 1347152); note: potency is the fitted concentration of half-maximal effect; nearly all actives have a fitted effect of over 70% in size
Outline: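 Linked NS2B-NS3 1 nM, Tris pH 8.0/0.01% Tween 20; cpd 15 min RT dark; + Nle-KRR-AMC 10 µM (Km 18.3 µM); read 0 and 15 min, 340/450 nm; %inh vs controls, 4-param Hill.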

[6] = system: Zika virus NS2B-NS3 protease (unlinked complex); experiment: Confirmatory screen GU AMC qHTS for Zika virus inhibitors (AID 1347153);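 note: enzyme at 25 nM with substrate at 10 µM below its Km of 18.3 µM; potency is the fitted concentration of half-maximal effect; nearly all actives have a fitted effect of over 70% in size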
Outline: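 Unlinked NS2B-NS3 complex (25 nM) in 10 mM Tris-HCl pH 8.0, 0.01% Tween 20 preincubated 15 min with compound, then 10 microM Bz-Nle-KRR-AMC (Km 18.3 µM). Fluorescence change over 15 min, normalized, Hill-fitted.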

[7] = Confirmatory screen GU Rhodamine qHTS for Zika virus inhibitors qHTS (AID 1347157); settings: purified enzyme assay, Rhodamine110 substrate fluorescence, 15 min
Outline: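 Enzyme 25 nM in Tris-HCl pH 8.0 + 0.01% Tween 20; compounds up to 114 microM, 15 min RT dark; + Rhod110 substrate 1.5 microM; read t0 and 15 min; delta fluorescence → % inhibition → 4-parameter Hill fit.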

[8] = Confirmatory screen NINDS Rhodamine qHTS for Zika virus inhibitors (AID 1347161); note: potency is the fitted concentration of half-maximal effect; nearly all actives have a fitted effect of over 60% in size
Outline: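 qHTS dose-response: 25 nM linked protease, pH 8.0 Tris/Tween buffer, cpd titration, 15 min RT preinc, 1.5 microM Rhod110 peptide, 15 min reaction (~15% conversion), Ex480/Em540; 4-parameter Hill fit.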

## Cc1cccc(C)c1NC1=NCCCS1
[1]
  Potency: inactive
[2]
  Potency: inactive

## CCCN1CCC[C@@H]2Cc3[nH]ncc3C[C@H]21
[1]
  Potency: inactive
[2]
  Potency: inactive

## CC(C)=CCOc1c2occc2cc2ccc(=O)oc12
[1]
  Potency: inactive
[2]
  Potency: inactive

## Fc1ccc(C(OCCN2CCN(CCCc3ccccc3)CC2)c2ccc(F)cc2)cc1
[1]
  Potency: inactive
[2]
  Potency: inactive

## C[C@@H]1O[C@@H](O[C@H]2C[C@@H](O)[C@]3(CO)[C@H]4[C@H](O)C[C@]5(C)[C@@H](C6=CC(=O)OC6)CC[C@]5(O)[C@@H]4CC[C@]3(O)C2)[C@H](O)[C@H](O)[C@H]1O
Furin (Homo sapiens)
  Potency: inactive
[1]
  Potency: inactive
[2]
  Potency: inactive
[3]
  Potency: inactive
[4]
  Potency: inactive

## NCC(O)c1ccc(O)cc1 (centres undefined)
[1]
  Potency: inactive
[2]
  Potency: inactive
[4]
  Potency: inactive

## N#CC(C#N)=Cc1ccc(O)c(O)c1
[2]
  Potency: inactive

## N[C@@H]1C[C@H]1c1ccccc1
[2]
  Potency: inactive

## NP(N)(=O)NC(=O)c1ccc(F)cc1
[2]
  Potency: inactive

## CC(C)CC(N(C)C)C1(c2ccc(Cl)cc2)CCC1 (centres undefined)
[2]
  Potency: inactive

## Cc1cc(SCc2sc(-c3ccc(C(F)(F)F)c(F)c3)nc2C)ccc1OCC(=O)O
[5]
  Potency: 17.1 µM (active) and 12.4 µM (active)
[6]
  Potency: 19.2 µM (active) and 17.1 µM (active)
[2]
  Potency: 7640 nM (active)
[7]
  Potency: 2210 nM (active)
[3]
  Potency: 2820 nM (active)
[4]
  Potency: 1780 nM (active)
[8]
  Potency: 1.75 µM (active) and 1.96 µM (active) and 1.97 µM (active)

## C=CCN1CC[C@]23c4c5ccc(O)c4O[C@H]2C(=O)CC[C@@]3(O)[C@H]1C5
[2]
  Potency: inactive

## C[C@]12CCC(=O)C(O)=C1CC[C@@H]1[C@@H]2CC[C@]2(C)C(=O)CC[C@@H]12
[2]
  Potency: inactive

## COC1(CS(=O)c2ccccc2)CCN(CCc2c[nH]c3ccc(F)cc23)CC1 (centres undefined)
[2]
  Potency: inactive

## Cn1c(CCCC(=O)O)nc2cc(N(CCCl)CCCl)ccc21
[2]
  Potency: inactive

## CC(C)(C)NCC(O)c1cc(Cl)c(N)c(Cl)c1 (centres undefined)
[2]
  Potency: inactive

## O=C(NC(O)C(Cl)(Cl)Cl)NC(O)C(Cl)(Cl)Cl (centres undefined)
[2]
  Potency: inactive

## CC(C)(N)Cc1ccc(Cl)cc1
[2]
  Potency: inactive
